# D1 PAM = Potentiators of Human D1 Dopamine Receptor: qHTS; D(1A) dopamine receptor (Homo sapiens), P21728; HEK293 TREx D1 cells, calcium flux, dopamine EC20 potentiation; AID 504651, 2011; potentiation, % at 10 µM; actives 0.036% (n = 360,000); in the data active means potentiation above about 30%; further: 0% is about no effect
# D1 antag = Antagonist of Human D 1 Dopamine Receptor: qHTS; actives 3.2% (n = 360,000); activity change, negative = inhibition, % at 10 µM; HEK293 TREx D1 cells, calcium flux, dopamine EC80; active compounds read low; D(1A) dopamine receptor (Homo sapiens), P21728; in the data active means activity change below about -30%; further: on the % scale 0 is the no-effect control and ±100 the full control effect
#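 Antagonism measured as reduced calcium response to an EC80 dopamine addition following 180 s compound pre-read; cells were inducible HEK293 Trex D1 plated overnight at 30 C, read kinetically at 1 cycle/sec.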
# GALK inhibitor = qHTS Assay for Inhibitors of Human Galactokinase (GALK) | Potency, µM (top dose mostly 57.5 µM), for the others: top-dose activity change, negative = inhibition, hits mostly inhibitors | Purified GALK, Kinase-Glo residual ATP luminescence | actives 0.007% (n = 270,000); further: potency means the concentration at half of the fitted maximal effect; on the % scale 0 is the no-effect control and ±100 the full control effect
# Target sequence (P51570 whole entry, looked up): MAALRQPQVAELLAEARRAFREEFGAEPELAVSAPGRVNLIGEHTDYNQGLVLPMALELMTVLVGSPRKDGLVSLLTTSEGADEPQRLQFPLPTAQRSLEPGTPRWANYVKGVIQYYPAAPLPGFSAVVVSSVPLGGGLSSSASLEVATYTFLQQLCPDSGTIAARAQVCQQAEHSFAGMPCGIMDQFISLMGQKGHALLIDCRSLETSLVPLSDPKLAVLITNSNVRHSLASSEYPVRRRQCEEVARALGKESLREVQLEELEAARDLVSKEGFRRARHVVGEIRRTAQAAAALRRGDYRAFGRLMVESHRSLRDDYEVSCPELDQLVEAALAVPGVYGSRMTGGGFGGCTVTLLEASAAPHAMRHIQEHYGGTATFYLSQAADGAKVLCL
#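 Galactose (100 uM) and ATP (35 uM) were turned over by 5 nM GALK for 1 h at RT. Kinase-Glo Plus then converted the remaining ATP into a luminescent signal.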
# USP2a inh = qHTS Assay for Inhibitors of Ubiquitin-specific Protease USP2a Using CHOP2 as the Reporter. Ubiquitin carboxyl-terminal hydrolase 2 (Homo sapiens), O75604. USP2 core, Ub-CHOP2 coupled fluorogenic reporter, 485/531. Potency, µM (doses to about 38.3 µM), for the others: top-dose activity change, negative = inhibition, most hits filed as inhibitors. actives 0.01% (n = 330,000). AID 463254, 2010;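 further: potency means the concentration at half of the fitted maximal effect; plate controls were DMSO wells for no effect and full inhibition by NEM control for full effect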
#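 USP2 core (10nM final) preincubated 30min RT with compound in 20mM Tris-HCl pH 8.0, 2mM CaCl2, 2mM beta-mercaptoethanol, 0.05% CHAPS; 25nM Ub-CHOP2 plus 25nM reporter substrate added, fluorescence (Ex485/Em531) read after 60min.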
# Eya2 phos inh = qHTS Assay for Inhibitors of the Phosphatase Activity of Eya2; Protein phosphatase EYA2 (Homo sapiens), O00167; recombinant Eya2, OMFP fluorescence dephosphorylation (OMFP is methylfluorescein phosphate); Potency, µM (titrated, usually from 76.9 µM), without a hit: at the top dose activity, negative = inhibition, actives largely listed as inhibitors; actives 0.006% (n = 330,000); AID 488837, 2010; further: potency means the concentration at half of the fitted maximal effect; on the % scale 0 is the no-effect control and ±100 the full control effect
#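 Eya2 protein (added as 0.2 uM solution) was preincubated with compound for 10 min at ambient temperature in 50 mM HEPES pH 7.5, 50 mM NaCl, 5 uM MgCl2, 0.05% BSA, 1 mM DTT. OMFP (added at 50 uM) then reacted 10 min; fluorescence read at 485/525 nm.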
# D1 ag = Allosteric Agonists of the Human D1 Dopamine Receptor: qHTS; HEK293 T-REx D1 cells, calcium flux, agonist mode; D(1A) dopamine receptor (Homo sapiens), P21728; actives 1% (n = 360,000); activation, % at 2 µM; in the data active means activation above about 30%; further: 0% is about no effect
#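 Tetracycline-induced HEK293 TREx D1 cells, force-coupled to calcium signalling, were dye-loaded with a no-wash calcium kit. Compound was pin-added after a 10 s baseline. Fluorescence was read kinetically at 1 cycle/s for 180 s, with calcium rises flagged as agonism.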
# Active calls of the source: *; ? = inconclusive; / = no result shown. Shown are actives, neighbours in structure and some others; about 3.9% of the full set was active somewhere. Unless noted, the call rests on the fitted dose curve; in most records, active means well fitted inhibition curve with a large enough effect; inconclusive means small, poorly fitted or top-dose-only effect, or effect the other way; inactive means flat fitted curve, though single readings scatter.
SMILES,D1 PAM,D1 antag,GALK inhibitor,USP2a inh,Eya2 phos inh,D1 ag
CSCCC(NS(=O)(=O)c1cccs1)C(=O)Nc1ccc(C)c(Cl)c1 (stereo not drawn),-4.1,-38.8*,/,/,/,6.2
CCOc1cc(CNCCSc2nnnn2-c2ccccc2)cc(Cl)c1OC,0.8,-2.0,/,/,/,39.7*
COc1ccc(C(=O)COC(=O)c2n[nH]c3ccccc23)c(OC)c1,-3.5,23.2,/,2.2%,-18.6%,4.2
Cc1cc(C)cc(-n2ccnc2SCC(=O)Nc2ccc(C)c(Cl)c2)c1,1.3,-39.8*,/,/,/,2.9
O=C(N/N=C/c1c(O)ccc2ccccc12)c1cccc(C(F)(F)F)c1,9.2,-31.4*,0.4%,15.5%,?,162.0*
COc1cc(OC)c(OC)cc1CN1CCN(Cc2ccco2)CC1,0.8,-33.2*,-1.0%,-0.8%,-12.0%,4.3
COc1cccc(NC(=O)CN(C)C(C)C(=O)Nc2ccc(S(=O)(=O)N3CCCC3)cc2)c1 (stereo not drawn),12.8,-33.6*,8.6%,1.6%,-2.7%,3.5
CC(=O)N1CCc2cc(S(=O)(=O)NC(CC(C)C)C(=O)Nc3ccc(C(C)C)cc3)ccc21 (stereo not drawn),4.8,-19.8,/,/,/,4.8
COc1cccc(NC(=O)CSc2nc(=O)n(Cc3ccncc3)c3c2CCCC3)c1,37.0*,-0.2,/,2.0%,-16.2%,2.4
Cc1ccc(-c2nnc(Nc3ccc4c(c3)OCO4)c3ccccc23)cc1S(=O)(=O)NC(C)C,-3.8,-6.1,-3.9%,0.6%,-7.8%,2.3
Cc1ccc2cccc(NC(=O)c3ccc(-c4ccc(Cl)cc4Cl)o3)c2n1,-4.2,-0.1,/,/,/,-0.5
COc1cc(OC)c(N(C)C(=O)c2sc3nc4n(c(=O)c3c2C)CCCCC4)cc1Cl,0.6,9.4,/,/,/,6.3
CC(C)(C)OC(=O)NCc1nnc(-c2cc3ccccc3[nH]2)o1,-3.1,-29.7,/,/,/,5.4
NC(N)=N/N=C/c1ccccc1,1.0,-0.7,0.5%,6.8%,-11.0%,2.5
O=c1oc2ccccc2c(NCc2ccccc2F)c1[N+](=O)[O-],-4.2,-0.6,0.1%,3.8%,3.9%,7.2
COc1ccc(N2CCN(C(=O)Cc3coc4ccc(C)cc34)CC2)cc1,-0.7,-67.7*,/,/,/,0.8
CC(NC(=O)CCSCCC(=O)NC(C)c1ccccc1)c1ccccc1 (stereo not drawn),-2.0,-45.1*,0.9%,0.4%,2.7%,0.6
CCOC(=O)c1cc2c(=O)n3ccccc3nc2n(CCCOC)c1=NC(=O)c1c(-c2c(F)cccc2Cl)noc1C,-0.5,8.8,/,/,/,-0.4
Cc1nc(-c2ccc(F)cc2)sc1CCNC(=O)C(=O)Nc1ccc2c(c1)OCCO2,-0.6,5.5,/,/,/,15.7
COc1ccc(F)cc1S(=O)(=O)N1CCCN(S(=O)(=O)c2cc(F)ccc2OC)CC1,0.2,-30.4*,-0.4%,1.6%,-19.9%,8.6
O=C(CSc1nccn1Cc1ccccc1)NCc1ccccc1Cl,1.7,-2.2,/,/,/,2.1
CCN(c1ccc(C)cc1C)S(=O)(=O)c1nnc(NC(=O)c2ccc(F)cc2)s1,-1.3,1.4,/,/,/,-1.2
COc1ccc(/C=C2\CCC/C(=C\C=N\N(C)C)C2=O)cc1,-2.0,-35.1*,2.1%,4.8%,-10.3%,13.5
COc1ccc(-c2cc3ccc(OC(C)C(=O)O)cc3oc2=O)cc1 (stereo not drawn),-6.0,-30.5*,1.0%,0.5%,-1.8%,4.1
O=C1CCc2cc(S(=O)(=O)N3CCC(C(=O)NC4CCCC4)CC3)ccc2N1,-3.5,-31.3*,1.7%,2.1%,-4.2%,0.0

# Compound activity from PubChem BioAssay.
